Only some compounds are listed: those with a hit (about 4.2% of all), similar ones and a draw of the others.
tim10-1 inh: inhibits growth of tim10-1 mutant yeast. S. cerevisiae tim10-1 ts strain growth, BacTiter-Glo, 24 h. inhibition, % at 20 µM. hit rate 2.2% among 330,000. AID 463190;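 active = inhibition of at least 40%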;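 note: mutant grown at 25 °C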
NALP1 yeast inh: blocks the NALP1 inflammasome reconstituted in yeast | inhibition, % at 10 µM | S. cerevisiae NALP1/ASC/caspase-1 growth, X-gal OD620, 72 h | hit rate 0.61% among 280,000; in the data active = inhibition mostly above about 24%, no sharp cut-off; inactive = mostly below about 32%
TIM10 inh: inhibits growth of TIM10 yeast strain | S. cerevisiae TIM10 strain growth, BacTiter-Glo luminescence, 24 h | inhibition, % at 10 µM | hit rate 1.4% among 330,000 | AID 463195;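 active = inhibition of 40% or more at the single tested concentration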;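 note: wild-type TIM10 isogenic control strain grown at permissive 25 °C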
V-ATPase pHluor: regulators of yeast V-ATPase proton transport. S. cerevisiae, pHLuorin cytosolic pH fluorescence. response, % at 10 µM. hit rate 0.37% among 350,000. AID 504577; in the data active = response mostly above about 7.3%, no sharp cut-off; inactive = mostly below about 5.4%; note: actives read high
tim23-1 inh: tim23-1 yeast growth inhibition; S. cerevisiae tim23-1 growth, BacTiter-Glo luminescence, 24 h; inhibition, % at 20 µM; hit rate 1.3% among 330,000; AID 463212;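 active = growth inhibition of the mutant yeast at or above 50%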;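 note: temperature-sensitive mutant grown at 25 °C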
NALP3 yeast inh: blocks the NALP3 inflammasome reconstituted in yeast | AID 2825 | Yeast reconstituted NLRP3/ASC/caspase-1, beta-gal luminescence, 24 h | hit rate 0.39% among 330,000 | inhibition, % at 10 µM;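 active = inhibition of 50% or more; inactive = inhibition below 50%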
tim23-1 conf: tim23-1 yeast growth inhibition, confirmed; inhibition, % at 20 µM; shares compounds with tim23-1 inh; hit rate 83% among 4,400; AID 463218; S. cerevisiae tim23-1 growth, BacTiter-Glo luminescence, 24 h;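 active = inhibition above about 39% in either of two replicate wells at 20 µM, limit read from the data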;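 note: temperature-sensitive tim23-1 mutant grown at 25 °C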
Large screens that a line does not name were inactive (follow-up assays come after a bar, where shown); ! = a repeat was not active.

COc1cc(CSc2nc(-c3ccccc3)cc(=O)[nH]2)cc(OC)c1	none
CN1CCN(CCCNC(=O)c2ccc(/C=C3\Sc4ccccc4N(Cc4ccc(F)cc4)C3=O)cc2)CC1	none (no result: tim10-1 inh, TIM10 inh, tim23-1 inh, NALP3 yeast inh)
c1ccc2cc(OCc3nc4ccccc4[nH]3)ccc2c1	tim23-1 inh 52 | tim23-1 conf inactive
CCc1ccc(C2CC(c3ccco3)=NN2S(C)(=O)=O)cc1 (configuration not stated)	none
COC(=O)c1cccc(-n2c(C)cc(C=O)c2C)c1C	none
Oc1ccccc1-c1cc(-c2ccc(F)cc2)n[nH]1	tim23-1 inh 68 | tim23-1 conf 61
O=C(Nc1ccccc1N(C(=O)c1ccco1)S(=O)(=O)c1cccs1)c1ccco1	tim23-1 inh 54 | tim23-1 conf 38
C[C@H](NC(=O)c1ncn2c1C(=O)N[C@@H](C)C2)c1ccccc1	none (no result: tim10-1 inh, NALP1 yeast inh, TIM10 inh, tim23-1 inh, NALP3 yeast inh)
Nc1nc(-c2cc(Cl)cc(Cl)c2OC(F)F)cs1	tim23-1 inh 61 | tim23-1 conf 52
CC(=O)Nc1ccc(SCC(=O)Nc2cc(C(C)(C)C)nn2-c2ccccc2)cc1	none (no result: V-ATPase pHluor)
COc1ccccc1/C=N/NC(=O)c1nnn(-c2nonc2N)c1-c1ccccc1	none
CCOC(=O)C1=C(C)NC2=C(C(=O)C(C(=O)OCC)C(c3ccco3)C2)C1c1ccccn1 (configuration not stated)	none
CCOC(=O)c1cnc2ccc(OC)cc2c1NCc1ccccc1	none
Cc1ccc(/C=N/n2c(-c3ccco3)n[nH]c2=S)s1	none
CCn1ncc(Br)c1C(=O)Nc1ccc(OC(F)(F)F)cc1	none
CCOc1ccccc1N1CCN(C(=S)NC(=O)C23CC4CC(CC(C4)C2)C3)CC1	tim23-1 inh 51 | tim23-1 conf inactive
Cc1ccc(OCC(O)CNC2CCCC2)c(C)c1 (configuration not stated)	none
CCOc1ccccc1N1CCN(C(=S)NCc2ccc(Cl)cc2)CC1	tim23-1 inh 55 | tim23-1 conf 46
O=S(=O)(Nc1ccc(-c2cn3c(n2)SCC3)cc1)c1cc(F)ccc1F	none (no result: tim10-1 inh, NALP1 yeast inh, TIM10 inh, tim23-1 inh, NALP3 yeast inh)
O=C(Nc1nccs1)c1ccc(Br)cc1	tim23-1 inh 56 | tim23-1 conf inactive
CC1=CC(=O)c2ccccc2C1=O	tim23-1 inh 51! | tim23-1 conf 63
CCOC(=O)/C(C#N)=C/c1cc2cc(C)c(C)cc2nc1Cl	tim23-1 inh 62 (no result: NALP1 yeast inh) | tim23-1 conf 70
CC(CN1CCCC1)OC(=O)c1cccc(F)c1 (configuration not stated)	none
CC(=O)c1ccc(-c2ccccc2OC(F)(F)F)o1	none
CC(CN1CCCCC1)OC(=O)Cc1ccc(Cl)cc1 (configuration not stated)	none
O=C(NC(=S)Nc1ccc2c(c1)OCCO2)c1ccccc1F	none
COc1ccc(C(C[N+](=O)[O-])c2c(C)[nH]n(-c3ccccc3)c2=O)cc1 (configuration not stated)	NALP1 yeast inh 45, tim23-1 inh 76 | tim23-1 conf 67
Cc1ccc(C(=O)N2C(=O)C(c3ccccc3)Oc3ccccc32)cc1 (configuration not stated)	tim23-1 inh 69 | tim23-1 conf 53
CCn1cc(SCC(=O)NC2CCCC2)c2ccccc21	none
COc1ccc(-c2nc3ccc(C)cn3c2NCc2ccc3c(c2)OCO3)cc1	none
Clc1ccc(-c2[nH]ncc2N=Nc2ccccc2)cc1	tim23-1 inh 68 | tim23-1 conf inactive
COc1cc(NC(=O)c2ccc3snnc3c2)cc(OC)c1	none (no result: NALP1 yeast inh)
Cn1c(N)c(C(=O)COC(=O)C2CC(O)CN2S(=O)(=O)c2ccc(Cl)cc2)c(=O)n(C)c1=O (configuration not stated)	none (no result: NALP1 yeast inh)
O=C(NC(=S)Nc1ccc2c(c1)OCCO2)c1ccccc1	tim23-1 inh 54 | tim23-1 conf 44
O=C(Nc1ccc2c(c1)OCCO2)c1ccccc1F	tim23-1 inh 66 | tim23-1 conf 40
O=C(Nc1nccs1)c1ccc(Br)s1	tim23-1 inh 64 | tim23-1 conf 52
O=C(c1ccccc1NS(=O)(=O)c1ccc([N+](=O)[O-])cc1[N+](=O)[O-])N1O[C@@H]2C=C[C@H]1C2	tim23-1 inh 53 (no result: NALP1 yeast inh, NALP3 yeast inh) | tim23-1 conf inactive
COc1ccc(C2=CC(c3ccco3)n3ncnc3N2)cc1 (configuration not stated)	none
O=C(CN(C(=O)c1ccccc1Cl)C1CCCCC1)Nc1ccc(Cl)c([N+](=O)[O-])c1	none
O=C(Nc1ccccc1)Nc1ccc(Br)c(Cl)c1	none
S=C(Nc1cccnc1)Nc1ccccc1Br	none
COc1ccc(-c2ccc3oc(-c4ccc(OC)cc4)c(-c4ccc(OC)cc4)c3c2)cc1	none (no result: NALP1 yeast inh)
Cc1ccc(NC(=O)c2ccc3c(c2)OCCO3)cc1C	tim23-1 inh 64 | tim23-1 conf 63
CCc1nc(Nc2cccc(O)c2)c2oc3ccccc3c2n1	tim23-1 inh 60 | tim23-1 conf 46
CC(C)(C)C(=O)C(Cc1ccccc1)n1cncn1 (configuration not stated)	none
Oc1ccccc1-c1cc(-c2ccccc2)n[nH]1	tim23-1 inh 71 (no result: NALP1 yeast inh) | tim23-1 conf 60
Cc1ccc2c(Cl)c(C)c(N3CCCCC3)nc2n1	NALP1 yeast inh 46, tim23-1 inh 67 | tim23-1 conf 58
COCCN1C(=O)c2cc(C(=O)Nc3ccc(OC)c(OC)c3)ccc2C1Nc1ccc(OC)c(OC)c1 (configuration not stated)	none
COC(=O)C1=C(C)N=c2s/c(=C/c3ccoc3)c(=O)n2C1c1ccccc1 (configuration not stated)	tim23-1 inh 50 | tim23-1 conf 50
CN(/N=C\c1ccc(O)c(O)c1)c1nc(-c2ccccc2)cc(-c2ccccc2)n1	tim23-1 inh 55 | tim23-1 conf 41
COc1cccc(C(=O)C(C#N)=C(SC)SC)c1	tim23-1 inh 60 | tim23-1 conf 77
O=C(O)CN1C(=O)/C(=C\c2cc(Br)ccc2OCc2ccc(Cl)cc2Cl)SC1=S	tim23-1 inh 53 | tim23-1 conf 56
CC1=NN(c2ccc(F)cc2)C(=O)C1C(c1cccc(O)c1)c1c(C)[nH]n(-c2ccc(F)cc2)c1=O (configuration not stated)	none
CSC(SC)=C(C#N)C(=O)c1ccccc1	tim23-1 inh 80 | tim23-1 conf 85
CCOc1ccc(Cl)cc1/C=N/NC(=O)CNC(=O)c1ccccc1	none
Cc1c(C(=O)NCCCN2CCCC2=O)oc2ccc(S(=O)(=O)N3CCOCC3)cc12	none
CC(=O)c1ccc(OC(=O)CCc2ccccc2)cc1	none
COc1cccc2c1C(=O)C=C(C)C2=O	NALP1 yeast inh 96, tim23-1 inh 50 | tim23-1 conf 47
CCOc1ccc(-n2c(C)nc3cc(C(=O)NCCN4CCOCC4)ccc32)cc1	none
Cc1ccc(Nc2cc(C)c3ccc(O)cc3n2)cc1C	tim23-1 inh 82 (no result: NALP1 yeast inh) | tim23-1 conf 36
COc1ccc(CCC(=O)Nc2ccc(Br)cn2)cc1	none

High-throughput results deposited in PubChem BioAssay by several laboratories.
